Columns and labels:
Test in all cases: PBM binding z-score (relative to random genomic background probes); higher = stronger binding; sequences stand for … in GC…GCGATTGACAGCGTAGAATGAAGG
[1] = tested on: FXR:RXRa (NR concentration 270 nM, RXRa partner concentration 90 nM)
How it was run: (§1)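 The probes on custom Agilent 4×180K protein-binding microarrays were double-stranded, with 34-nt variable regions bearing direct-repeat seeds, single-nucleotide variants, half-site ablations and random human genomic background sequences. Incubation lasted 1 h with ligand-free nuclear receptor dimers in PBS pH 7.4, 2% milk, 0.02% Triton X-100, 1 mM DTT, 0.2 mg/mL BSA and 0.4 mg/ml salmon testes DNA. Antibodies against each partner (one per run) detected bound dimers, and fluorescence scans were regression-normalized. Binding z-scores take the random background probes as reference.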

[2] = tested on: LXRa:RXRa (NR concentration 270 nM, RXRa partner concentration 90 nM)
How it was run: as §1

[3] = tested on: LXRa homodimer (NR concentration 270 nM)
How it was run: as §1

[4] = tested on: LXRb:RXRa (NR concentration 270 nM, RXRa partner concentration 90 nM)
How it was run: as §1

[5] = tested on: LXRb homodimer (NR concentration 270 nM)
How it was run: as §1

[6] = tested on: PPARa:RXRa (NR concentration 270 nM, RXRa partner concentration 90 nM)
How it was run: as §1

[7] = tested on: PPARg:RXRa (NR concentration 180 nM, RXRa partner concentration 90 nM)
How it was run: as §1

[8] = tested on: PPARg:RXRa 270nM:90nM, anti-RXR (NR concentration 270 nM, RXRa partner concentration 90 nM)
How it was run: as §1

[9] = tested on: PPARg:RXRa 30nM:10nM, anti-RXR (NR concentration 30 nM, RXRa partner concentration 10 nM)
How it was run: as §1

[10] = tested on: PPARg:RXRa 90nM:30nM, anti-RXR (NR concentration 90 nM, RXRa partner concentration 30 nM)
How it was run: as §1

Question: Which results are given for CGTCCAAGATCAAAGGTCAGTGAAGAGATGACGG?
Answer: PBM binding z-score [1]: 3.66; PBM binding z-score [2]: 3.73; PBM binding z-score [3]: 1.53; PBM binding z-score [4]: 3.21; PBM binding z-score [5]: 0.413; PBM binding z-score [6]: 4.84; PBM binding z-score [7]: 5.29; PBM binding z-score [8]: 5.82; PBM binding z-score [9]: 3.81; PBM binding z-score [10]: 5.56

Question: For CCTTGTTGGTCAAGGTCACACACGCTATAGGTAC, which PBM binding z-score [1] is on record?
Answer: The PBM binding z-score was 4.42.

Question: What about the PBM binding z-score [2] of the same sequence?
Answer: Its PBM binding z-score is 3.87.

Question: What about the PBM binding z-score [3] of the same sequence?
Answer: The PBM binding z-score was 2.19.

Question: And the PBM binding z-score [4]?
Answer: The PBM binding z-score was 3.91.

Question: And the PBM binding z-score [5]?
Answer: Its PBM binding z-score is 0.763.

Question: What about the PBM binding z-score [6] of the same sequence?
Answer: The PBM binding z-score was 4.27.

Question: And the PBM binding z-score [7]?
Answer: The PBM binding z-score was 3.05.

Question: What about the PBM binding z-score [8] of the same sequence?
Answer: Its PBM binding z-score is 3.47.

Question: And the PBM binding z-score [9]?
Answer: The PBM binding z-score was 1.21.

Question: And the PBM binding z-score [10]?
Answer: Its PBM binding z-score is 2.69.

Question: With TCATATAGGTCAATGCTAGGTGAAAGTCCGATCT as the sequence, how does the PBM binding z-score [1] read?
Answer: Its PBM binding z-score is 5.19.

Question: And the PBM binding z-score [2]?
Answer: Its PBM binding z-score is 4.7.

Question: And the PBM binding z-score [3]?
Answer: Its PBM binding z-score is 1.51.

Question: And the PBM binding z-score [4]?
Answer: Its PBM binding z-score is 3.52.

Question: And the PBM binding z-score [5]?
Answer: The PBM binding z-score was 1.02.

Question: What about the PBM binding z-score [6] of the same sequence?
Answer: The PBM binding z-score was 5.

Question: And the PBM binding z-score [7]?
Answer: Its PBM binding z-score is 5.86.

Question: And the PBM binding z-score [8]?
Answer: The PBM binding z-score was 6.06.

Question: And the PBM binding z-score [9]?
Answer: The PBM binding z-score was 4.7.

Question: And the PBM binding z-score [10]?
Answer: Its PBM binding z-score is 5.89.

Question: For GGAACGAGGGCAAAGTTGATATCATCTGTCGACG, which PBM binding z-score [1] is on record?
Answer: Its PBM binding z-score is 1.25.

Question: What about the PBM binding z-score [2] of the same sequence?
Answer: Its PBM binding z-score is 0.812.

Question: What about the PBM binding z-score [3] of the same sequence?
Answer: Its PBM binding z-score is -0.316.

Question: And the PBM binding z-score [4]?
Answer: The PBM binding z-score was 0.894.

Question: What about the PBM binding z-score [5] of the same sequence?
Answer: The PBM binding z-score was -0.47.

Question: And the PBM binding z-score [6]?
Answer: The PBM binding z-score was 3.94.

Question: And the PBM binding z-score [7]?
Answer: The PBM binding z-score was 6.68.

Question: What about the PBM binding z-score [8] of the same sequence?
Answer: Its PBM binding z-score is 6.84.

Question: And the PBM binding z-score [9]?
Answer: The PBM binding z-score was 6.13.

Question: What about the PBM binding z-score [10] of the same sequence?
Answer: The PBM binding z-score was 7.1.

Question: Which results are given for ATCTCTAGGTAAGACTCGGTTCAGTGAAGAACGC?
Answer: PBM binding z-score [1]: 0.472; PBM binding z-score [2]: 0.583; PBM binding z-score [3]: 0.614; PBM binding z-score [4]: 0.263; PBM binding z-score [5]: 1.07; PBM binding z-score [6]: -0.0579; PBM binding z-score [7]: -0.0197; PBM binding z-score [8]: 0.126; PBM binding z-score [9]: 0.0672; PBM binding z-score [10]: 0.278

Question: Which results are given for CGTCAAAGTTCAGCTAAGGTAACGTAAAGCACGC?
Answer: PBM binding z-score [1]: 4.58; PBM binding z-score [2]: 4.17; PBM binding z-score [3]: 1.68; PBM binding z-score [4]: 2.31; PBM binding z-score [5]: 0.319; PBM binding z-score [6]: 3.68; PBM binding z-score [7]: 3.16; PBM binding z-score [8]: 3.94; PBM binding z-score [9]: 1.03; PBM binding z-score [10]: 2.96

Question: How did the PBM binding z-score [1] turn out when GCTCGGCGGACAAGGTCAGAGCTTTGTCCGTAGA was run?
Answer: The PBM binding z-score was 1.19.

Question: What about the PBM binding z-score [2] of the same sequence?
Answer: Its PBM binding z-score is 1.42.

Question: What about the PBM binding z-score [3] of the same sequence?
Answer: Its PBM binding z-score is -0.598.

Question: What about the PBM binding z-score [4] of the same sequence?
Answer: The PBM binding z-score was 0.784.

Question: What about the PBM binding z-score [5] of the same sequence?
Answer: Its PBM binding z-score is -1.28.

Question: And the PBM binding z-score [6]?
Answer: The PBM binding z-score was 2.03.

Question: What about the PBM binding z-score [7] of the same sequence?
Answer: The PBM binding z-score was -0.519.

Question: And the PBM binding z-score [8]?
Answer: Its PBM binding z-score is 0.435.

Question: And the PBM binding z-score [9]?
Answer: Its PBM binding z-score is -0.807.

Question: What about the PBM binding z-score [10] of the same sequence?
Answer: The PBM binding z-score was -0.297.

Question: With CCTACTGTGCCAAGGTCATTGATCAGTCAAAGCA as the sequence, how does the PBM binding z-score [1] read?
Answer: Its PBM binding z-score is 3.24.

Question: What about the PBM binding z-score [2] of the same sequence?
Answer: The PBM binding z-score was 3.74.

Question: What about the PBM binding z-score [3] of the same sequence?
Answer: The PBM binding z-score was 1.67.

Question: What about the PBM binding z-score [4] of the same sequence?
Answer: Its PBM binding z-score is 3.26.

Question: And the PBM binding z-score [5]?
Answer: Its PBM binding z-score is 0.681.

Question: What about the PBM binding z-score [6] of the same sequence?
Answer: The PBM binding z-score was 4.05.

Question: And the PBM binding z-score [7]?
Answer: Its PBM binding z-score is 3.18.

Question: And the PBM binding z-score [8]?
Answer: The PBM binding z-score was 3.78.

Question: What about the PBM binding z-score [9] of the same sequence?
Answer: The PBM binding z-score was 1.24.

Question: What about the PBM binding z-score [10] of the same sequence?
Answer: The PBM binding z-score was 2.83.

Question: For ATCGAAAGGCCGTGAGGTGAGTATACAGAAAGGC, which PBM binding z-score [1] is on record?
Answer: The PBM binding z-score was 0.424.

Question: What about the PBM binding z-score [2] of the same sequence?
Answer: The PBM binding z-score was 0.135.

Question: And the PBM binding z-score [3]?
Answer: Its PBM binding z-score is -0.0346.

Question: And the PBM binding z-score [4]?
Answer: The PBM binding z-score was -0.0132.

Question: What about the PBM binding z-score [5] of the same sequence?
Answer: Its PBM binding z-score is -0.426.

Question: What about the PBM binding z-score [6] of the same sequence?
Answer: The PBM binding z-score was 0.369.

Question: What about the PBM binding z-score [7] of the same sequence?
Answer: Its PBM binding z-score is 0.827.

Question: What about the PBM binding z-score [8] of the same sequence?
Answer: The PBM binding z-score was 0.177.

Question: And the PBM binding z-score [9]?
Answer: Its PBM binding z-score is 0.199.

Question: And the PBM binding z-score [10]?
Answer: Its PBM binding z-score is -0.0286.

Question: TCTAGTTAGTCAAAGGTCACACACTCGAAATGCG was tested. Which PBM binding z-score [1] did it give?
Answer: The PBM binding z-score was 5.6.

Question: And the PBM binding z-score [2]?
Answer: Its PBM binding z-score is 5.78.

Question: What about the PBM binding z-score [3] of the same sequence?
Answer: The PBM binding z-score was 4.78.

Question: What about the PBM binding z-score [4] of the same sequence?
Answer: Its PBM binding z-score is 5.34.

Question: And the PBM binding z-score [5]?
Answer: The PBM binding z-score was 1.76.

Question: And the PBM binding z-score [6]?
Answer: Its PBM binding z-score is 5.98.

Question: What about the PBM binding z-score [7] of the same sequence?
Answer: Its PBM binding z-score is 8.

Question: What about the PBM binding z-score [8] of the same sequence?
Answer: The PBM binding z-score was 7.8.

Question: What about the PBM binding z-score [9] of the same sequence?
Answer: The PBM binding z-score was 6.86.

Question: And the PBM binding z-score [10]?
Answer: Its PBM binding z-score is 8.1.

Question: ATATGTAGGTTAGCTGGGTTCATTCAGACTAGGC was tested. Which PBM binding z-score [1] did it give?
Answer: The PBM binding z-score was 1.75.

Question: And the PBM binding z-score [2]?
Answer: Its PBM binding z-score is 4.53.

Question: What about the PBM binding z-score [3] of the same sequence?
Answer: The PBM binding z-score was 2.19.

Question: And the PBM binding z-score [4]?
Answer: The PBM binding z-score was 2.2.

Question: And the PBM binding z-score [5]?
Answer: The PBM binding z-score was 0.361.

Question: What about the PBM binding z-score [6] of the same sequence?
Answer: Its PBM binding z-score is 3.76.

Question: What about the PBM binding z-score [7] of the same sequence?
Answer: Its PBM binding z-score is 4.18.

Question: What about the PBM binding z-score [8] of the same sequence?
Answer: The PBM binding z-score was 3.74.

Question: What about the PBM binding z-score [9] of the same sequence?
Answer: Its PBM binding z-score is 1.75.

Question: What about the PBM binding z-score [10] of the same sequence?
Answer: The PBM binding z-score was 2.89.

Question: Which PBM binding z-score [1] does the source give for CCTGGGAGGACAGAAGGTCAGAGCTGTCCGCTTT here?
Answer: The PBM binding z-score was 1.53.

Question: What about the PBM binding z-score [2] of the same sequence?
Answer: The PBM binding z-score was 1.86.

Question: And the PBM binding z-score [3]?
Answer: The PBM binding z-score was 0.303.

Question: What about the PBM binding z-score [4] of the same sequence?
Answer: Its PBM binding z-score is 1.01.

Question: What about the PBM binding z-score [5] of the same sequence?
Answer: Its PBM binding z-score is -0.655.

Question: What about the PBM binding z-score [6] of the same sequence?
Answer: Its PBM binding z-score is 2.

Question: What about the PBM binding z-score [7] of the same sequence?
Answer: The PBM binding z-score was -0.0173.

Question: What about the PBM binding z-score [8] of the same sequence?
Answer: The PBM binding z-score was 1.11.

Question: And the PBM binding z-score [9]?
Answer: Its PBM binding z-score is -0.659.

Question: What about the PBM binding z-score [10] of the same sequence?
Answer: Its PBM binding z-score is 0.29.

Source: the supplement of paper PMC6555819
